# Screening data as filed in PubChem.
# Pf growth 96h: P. falciparum growth inhibition at 96 hour, primary screen for plastid delayed-death inhibitors; P. falciparum luciferase reporter growth, 96 h; Potency, µM (series often up to 28.7 µM), without a hit: top-dose activity change, negative = inhibition, most hits filed as inhibitors; 320,000 tested, 6.9% active; AID 504834; note: potency is the fitted concentration of half-maximal effect; % is set by controls: 0 for no effect and ±100 for the full control effect
#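 P. falciparum expressing integrated firefly luciferase, in erythrocytes at 2% hematocrit, 0.05% parasitemia, incubated with compounds 96 h at 37 C, 5% CO2. Growth inhibition read as loss of luminescence; two-generation exposure targets delayed-death apicoplast inhibitors.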
# Pf growth 48h: inhibits P. falciparum growth in the first generation, 48 h; Potency, µM (doses to about 28.7 µM), for inactives: at the top dose activity change, negative = inhibition, usual class: inhibitors; 310,000 tested, 5.9% active; AID 504832; P. falciparum luciferase growth in erythrocytes, 48 h; note: potency is the fitted concentration of half-maximal effect; % is set by controls: 0 for no effect and ±100 for the full control effect
#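 Erythrocytes infected with P. falciparum carrying an integrated firefly luciferase reporter (2% hematocrit, 0.1% parasitemia final) were exposed to compounds in RPMI 1640 with 0.5% Albumax at 37 C, 5% CO2. Growth inhibition was scored as reduced luminescence.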
# Shiga toxin inh: Shiga toxin inhibition; 290,000 tested, 9.2% active; Vero cells, Shiga toxin protein synthesis inhibition reporter; inhibition, % at 38.7 µM; in the data active = inhibition mostly above about 28%, no sharp cut-off; inactive = mostly below about 43%; note: 0% is about no effect
# NS1 function inh: blocks influenza NS1 protein function; Potency, µM (highest dose often 46.1 µM), without a hit: at the top dose activity, positive = more growth; 270,000 tested, 0.4% active; AID 2326; calls by dose curve; note: potency is the fitted concentration of half-maximal effect; actives are rising curves; nearly all actives have a fitted effect of over 50% in size
#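 Compounds were scored for reversing the slow growth caused by influenza A NS1 in S. cerevisiae, measured by optical density at 600 nm. Assay medium contained 2% galactose at pH 6.0; NS1-free yeast of the same strain were the positive control.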
# Giardia FBPA inh: blocks Giardia fructose-bisphosphate aldolase activity | A8B2U2 | purified Giardia FBPA | Potency, µM (highest dose often 59.6 µM), for the others: top-dose activity, negative = inhibition, hits mostly inhibitors | 290,000 tested, 0.71% active | AID 2451; note: potency is the fitted concentration of half-maximal effect; % is set by controls: 0 for no effect and ±100 for the full control effect; nearly all actives have a fitted effect of over 55% in size
# Target sequence (A8B2U2 whole entry, looked up): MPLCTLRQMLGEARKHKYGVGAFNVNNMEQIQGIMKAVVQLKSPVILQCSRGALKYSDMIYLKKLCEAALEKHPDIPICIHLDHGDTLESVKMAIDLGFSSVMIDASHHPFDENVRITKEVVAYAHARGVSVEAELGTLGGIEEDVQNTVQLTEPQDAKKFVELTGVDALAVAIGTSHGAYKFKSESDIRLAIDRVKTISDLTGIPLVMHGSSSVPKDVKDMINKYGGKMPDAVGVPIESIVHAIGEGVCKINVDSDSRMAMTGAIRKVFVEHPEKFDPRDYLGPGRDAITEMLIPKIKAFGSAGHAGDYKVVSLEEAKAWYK
#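 Giardia FBPA (40 nM reagent) was preincubated 10 min at RT with compound (up to 57.5 uM final), then substrate plus GAPDH/TPI/NAD/arsenate coupling system with diaphorase/resazurin was added; resorufin fluorescence (525/598 nm) was read after 20 min.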
# CHX counter: counter-screen for Shiga toxin inhibitors: cycloheximide protein synthesis inhibition. cell reporter, cycloheximide protein synthesis inhibition counterscreen. max response, %. 300,000 tested, 12% active. AID 2314; in the data active = max response mostly above about 13%, no sharp cut-off; inactive = mostly below about 14%; note: read at 38.3 µM for the half of the compounds with a filed dose; 0% is about no effect
# * = called active by the depositor; ? = inconclusive; / = no result given; [ ] = dose if it differs, or a comment. Hits are enriched below; roughly 21% of the tested compounds scored in any of these assays. Unless noted, calls come from the whole dose curve; as a rule, active = well fitted curve in the direction sought with a large enough effect; inconclusive = small, poorly fitted or top-dose-only effect, or another doubt; inactive = no such curve, though single readings can be large; an effect the other way counts as inactive or inconclusive.
SMILES,Pf growth 96h,Pf growth 48h,Shiga toxin inh,NS1 function inh,Giardia FBPA inh,CHX counter
COc1cccc(NC(=S)N(Cc2ccccn2)Cc2ccccc2Cl)c1,62.3%,?,24.0,11.7%,-1.0%,-0.8
COC(=O)C1=C(C(=O)OC)[C@@H]2N(Cc3ccccc3)c3ccccc3[C@@]23C[C@@H](C(=O)OC)N(S(=O)(=O)c2ccc(C#N)cc2)C3=N1,/,/,/,/,4.0%[12.9 µM],/
CC(C)Cn1c(N)c(C(=O)COC(=O)c2cc(-c3ccccc3)nc3ccccc23)c(=O)n(C)c1=O,11.7µM*,?,-8.3,8.2%,-10.1%,-3.2
O=C(Nc1ccc(Cl)cc1)c1ccc(-c2ccccn2)s1,11.1%,133.6%,71.6*,5.0%,5.4%,41.9*
O=C(c1cccc(-c2ccc(O)cc2)c1)N1CCOCC1,114.6%,/,22.4,6.2%,3.3%,13.2*
CSc1ccc(/C=N/NC(=O)c2cccs2)cc1,?,-46.1%,66.3*,-1.9%,3.6%,52.1*
Cc1cc(Cl)c(S(=O)(=O)Nc2cccc(O)c2)cc1OCC(N)=O,30.5%,1.6%,7.9,14.2%,-7.8%,3.5
Cc1nnc(-c2ccco2)c2cn(-c3cccc(Br)c3)nc12,0.0%,?,18.0,-2.4%,2.4%,44.3*
Cc1ccccc1-c1nnn(Cc2cccc(S(=O)(=O)N3CCOCC3)c2)n1,-28.2%,?,/,/,/,/
CC(Sc1nnc(-c2cccnc2)n1N)C(=O)NCCC1=CCCCC1 (configuration not stated),0.9%,4.8%,/,/,/,/
OC[C@H]1OC(O)[C@@H](O)[C@@H](O)[C@H]1O (some centres not stated),/,/,16.9,/,-5.2%,-3.6
O=C(/C=C/c1ccc(F)cc1)c1cc(Br)ccc1O,-1.2%,12.8%,77.4*,-0.4%,-2.7%,15.0*
CCCNC(=O)CN(C)S(=O)(=O)c1c(C)cc(C)cc1C,10.4µM*,7.38µM*,-1.0,-6.8%,5.0%,-1.5
O=C(NCCCn1ccnc1)c1cc(-c2ccc3c(c2)OCO3)on1,?,31.6%,22.0*,-2.7%,-0.9%,11.8*
CC(=O)c1ccc(N2Cc3ccccc3C2=NC(=O)c2cccs2)cc1,80.6%,112.3%,60.5*,8.3%,4.4%,26.0*
CCOc1cc(CNc2ccc(O)cc2)ccc1OCc1ccc(Cl)cc1Cl,?,?,50.9*,-11.3%,15.8µM*,26.1*
COc1cc(C(O)c2nc3ccccc3n2C(C)C)cc(OC)c1OC (configuration not stated),-26.7%,-68.8%,-6.3,-5.6%,-0.5%,2.9
CC1CC(C)(C)NC(C)c2ccccc21 (configuration not stated),11.1%,-6.0%,-13.2,-3.9%,-0.5%,-6.3
COc1ccc(C(=O)Nc2cc(OC)ccc2OC)cc1,6.0%,66.6%,23.9,-24.0%,0.8%,15.0
Cc1nc(NC(=O)c2ccco2)sc1-c1csc(Nc2ccc(Cl)cc2Cl)n1,8.28µM*,?,34.6,-16.6%,0.8%,12.1
CCOC1OC(=O)C(Cl)=C1Nc1ccc(C)cc1 (configuration not stated),4.7%,22.4%,2.5,/,10.4%,4.5
COc1cccc(/C=N/Nc2nc(-c3cccnc3)nc3ccccc23)c1,?,?,65.5*,5.3%,-8.6%,17.8*
COc1ccc(/C=N/NC(=O)c2ccc(O)cc2)cc1CN1CCCc2ccccc21,2.33µM*,?,16.4,?,-14.7%,10.7
COc1ccccc1CNC(=O)C(=O)NCCC1CCCCN1S(=O)(=O)c1cccs1 (configuration not stated),11.7µM*,?,/,/,/,/
Cc1c(C(=O)NCCCN2CCOCC2)sc2nc(-c3ccccc3)cn12,?,-5.5%,12.8,-3.6%,-4.5%,-2.3
SMILES,Pf growth 96h,Pf growth 48h,Shiga toxin inh,NS1 function inh,Giardia FBPA inh,CHX counter
CCn1c(C)c2c(C)nnc(C)c2c1C,?,10.6%,-2.7,1.7%,?,-3.6
CCCCCNS(=O)(=O)c1cc(C)ccc1OC,11.7µM*,-11.2%,3.4,-1.3%,6.3%,-1.0
O=C(NCc1cccs1)c1nc(-c2cccs2)no1,-101.4%[5.75 µM],15.3%[5.75 µM],66.1*,/,-6.9%,21.1*
O=C(Nc1ccc([As](=O)(O)O)cc1)Nc1cccc(Cl)c1Cl,/,/,/,2.1%,/,/
COc1ccc(OC)c(S(=O)(=O)N/N=C(/C)c2ccc3c(c2)OCO3)c1,3.6%,26.3%,-3.4,-4.6%,7.1%,1.6
Cc1[nH]n(C(N)=S)c(=O)c1N=Nc1ccc([N+](=O)[O-])cc1Cl,0.0%,40.1%,15.3,-1.2%,16.8%,14.3*
COc1ccc(NC(=O)Nc2ccccc2F)cc1Cl,?,496.8%,99.0*,-5.9%,-0.5%,32.4*
Cc1cc(OCC(=O)NCC(c2ccc(F)cc2)N2CCOCC2)ccc1Cl (configuration not stated),9.28µM*,9.28µM*,/,/,/,/
Cc1cc(SCC(=O)NC2CCCC2)nc2ccccc12,0.8%,12.9%,17.9,-33.8%,2.1%,-2.9
Cc1cc(-c2ccccc2)nc2cc(C(N)=O)nn12,/,0.8%,0.8,-0.7%,4.4%,-3.5
Cc1cc(C)n(-c2ccc(OCC(=O)O)nn2)n1,?,9.2%,-13.0,-11.6%,18.8%,5.5
COc1ccc(NC(=O)c2sc3nc(N4CCCC4)c4c(c3c2N)CC(C)(C)OC4)cc1,11.7µM*,13.1µM*,-2.9,13.4%,/,-1.5
O=C(NCc1ccc(F)cc1)C1CCCN1C(=O)Nc1cccc(F)c1 (configuration not stated),?,1.0%,/,7.1%,13.5%,2.2
Nc1nc(NC(=O)c2cccs2)nn1-c1ccccc1,-27.4%,143.8%,83.7,4.1%,-4.0%,30.3*
O=C(NCCCn1ccnc1)c1cc2nc(-c3ccc(Br)cc3)cc(C(F)(F)F)n2n1,4.15µM*,?,-15.3,-7.4%,1.3%,-5.5
O=C(Nc1ccc(CN2CCOCC2)cc1)c1ccc(Cl)cc1Cl,12.6%,-31.6%,10.7,3.2%,12.4%,16.5*
O=C(NCc1ccncc1)c1nc(-c2cccs2)no1,-1.8%,9.0%,2.3,/,4.1%,-2.4
COc1cc(O)c(C(CC(=O)N2CCOCC2)c2ccc3c(c2)OCO3)c(OC)c1 (configuration not stated),17.3%,?,-2.7,2.5%,?,-1.4
O=C(CSc1nnc(NC2CCCCC2)s1)N1CCOCC1,-7.5%,15.6%,/,/,/,/
CC1CC(C)CN(S(=O)(=O)c2ccc(NC(=O)CN3CCCCCC3)cc2)C1 (configuration not stated),?,7.38µM*,/,/,/,/
COc1ccc(Nc2ccc(C(F)(F)F)cc2[N+](=O)[O-])cn1,-7.8%,-9.5%,-32.5,14.9%,/,8.0
Cc1ccc2cc(NC(=O)c3ccc(C(C)(C)C)cc3)ccc2n1,4.7%,-0.6%[0.00184 µM],25.1,-5.6%,10.1%,-3.3
CCOC(=O)c1ccc(N(CC(=O)NC2CCCCC2)C(=O)CNC(=O)c2ccco2)cc1,4.9%,?,-9.0,-15.3%,-3.6%,-1.6
COc1ccc(NC(=O)c2cc(-c3ccccc3)on2)cc1,148.7%,85.0%,/,-9.0%,2.7%,19.4*
COc1ccc(/C=N/NC(=O)c2c(C)nnn2-c2nonc2N)cc1OC,-1.1%,?,-17.9,/,0.7%,11.7
CCC(=O)N(Cc1cc2ccccc2[nH]c1=O)c1ccccc1OC,26.0%,43.7%,/,6.4%,9.9%,-1.3
